{"source": "PubChem BioAssay AID1159580", "about": "(chemical genetic matrix, 2015)", "test": "chemical genetic growth profiling, strain panel (AID 1159580);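 further: tested at 20 µM; growth read once vehicle control cultures reached saturation at 30 °C; 1 = growth at the plate median or of vehicle wells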", "conditions": "S. cerevisiae deletion strains, growth OD", "note": "Screen size: about 5,500 compounds; about 2,000 (36%) were called active. Not shown: some 18% with an inconclusive outcome. The list shows a part of the results. A number with no mark means an inactive call. No stated cut-off is given here; in the data, active means normalized growth mostly below about 0.91 (no sharp cut-off); inconclusive means no clear call, values can overlap the other calls; inactive means mostly above about 0.92."}
{"smiles": "CCCCC/C=C\\C/C=C\\C/C=C\\C/C=C\\CCCC(=O)O", "values": [{"measurement": "normalized growth", "setting": "locus YAL013W, strain DEP1, stronger effect = lower value", "result": 0.987}, {"measurement": "normalized growth", "setting": "locus YAL021C, strain ccr4, stronger effect = lower value", "result": 0.986}, {"measurement": "normalized growth", "setting": "locus YAL026C, strain drs2, stronger effect = lower value", "result": "0.831 (active)"}, {"measurement": "normalized growth", "setting": "locus YAL030W, strain snc1, stronger effect = lower value", "result": 0.978}, {"measurement": "normalized growth", "setting": "locus YBL061C, strain skt5, stronger effect = lower value", "result": 0.962}, {"measurement": "normalized growth", "setting": "locus YBR009C, strain hhf1, stronger effect = lower value", "result": 0.952}, {"measurement": "normalized growth", "setting": "locus YBR021W, strain FUR4, stronger effect = lower value", "result": 0.95}, {"measurement": "normalized growth", "setting": "locus YBR023C, strain chs3, stronger effect = lower value", "result": 0.963}, {"measurement": "normalized growth", "setting": "locus YBR171W, strain sec66, stronger effect = lower value", "result": 0.979}, {"measurement": "normalized growth", "setting": "locus YBR229C, strain ROT2, stronger effect = lower value", "result": 0.994}, {"measurement": "normalized growth", "setting": "locus YBR231C, strain swc5, stronger effect = lower value", "result": 0.975}, {"measurement": "normalized growth", "setting": "locus YBR279W, strain paf1, stronger effect = lower value", "result": 0.976}, {"measurement": "normalized growth", "setting": "locus YCL011C, strain gbp2, stronger effect = lower value", "result": 0.971}, {"measurement": "normalized growth", "setting": "locus YCL016C, strain dcc1, stronger effect = lower value", "result": 0.974}, {"measurement": "normalized growth", "setting": "locus YCL029C, strain bik1, stronger effect = lower value", "result": 0.986}, {"measurement": "normalized growth", "setting": "locus YCL061C, strain MRC1, stronger effect = lower value", "result": 0.975}, {"measurement": "normalized growth", "setting": "locus YCL069W, strain vba3, stronger effect = lower value", "result": 0.969}, {"measurement": "normalized growth", "setting": "locus YCR088W, strain abp1, stronger effect = lower value", "result": 0.975}, {"measurement": "normalized growth", "setting": "locus YDL005C, strain med2, stronger effect = lower value", "result": 0.984}, {"measurement": "normalized growth", "setting": "locus YDL035C, strain GPR1, stronger effect = lower value", "result": 0.953}, {"measurement": "normalized growth", "setting": "locus YDL040C, strain nat1, stronger effect = lower value", "result": 0.97}, {"measurement": "normalized growth", "setting": "locus YDL074C, strain BRE1, stronger effect = lower value", "result": 0.916}, {"measurement": "normalized growth", "setting": "locus YDL101C, strain DUN1, stronger effect = lower value", "result": 0.989}, {"measurement": "normalized growth", "setting": "locus YDL134C, strain PPH21, stronger effect = lower value", "result": 0.984}, {"measurement": "normalized growth", "setting": "locus YDL185W, strain tfp1, stronger effect = lower value", "result": 0.974}, {"measurement": "normalized growth", "setting": "locus YDL192W, strain arf1, stronger effect = lower value", "result": 0.965}, {"measurement": "normalized growth", "setting": "locus YDR001C, strain nth1, stronger effect = lower value", "result": 0.972}, {"measurement": "normalized growth", "setting": "locus YDR069C, strain doa4, stronger effect = lower value", "result": 0.993}, {"measurement": "normalized growth", "setting": "locus YDR101C, strain arx1, stronger effect = lower value", "result": 0.968}, {"measurement": "normalized growth", "setting": "locus YDR137W, strain rgp1, stronger effect = lower value", "result": "0.846 (active)"}, {"measurement": "normalized growth", "setting": "locus YDR150W, strain NUM1, stronger effect = lower value", "result": 0.99}, {"measurement": "normalized growth", "setting": "locus YDR159W, strain sac3, stronger effect = lower value", "result": 0.926}, {"measurement": "normalized growth", "setting": "locus YDR162C, strain NBP2, stronger effect = lower value", "result": 0.967}, {"measurement": "normalized growth", "setting": "locus YDR195W, strain ref2", "result": 1.01}, {"measurement": "normalized growth", "setting": "locus YDR297W, strain sur2, stronger effect = lower value", "result": 0.972}, {"measurement": "normalized growth", "setting": "locus YDR318W, strain mcm21, stronger effect = lower value", "result": 0.957}, {"measurement": "normalized growth", "setting": "locus YDR334W, strain swr1, stronger effect = lower value", "result": 0.969}, {"measurement": "normalized growth", "setting": "locus YDR335W, strain msn5, stronger effect = lower value", "result": 0.971}, {"measurement": "normalized growth", "setting": "locus YDR388W, stronger effect = lower value", "result": 0.979}, {"measurement": "normalized growth", "setting": "locus YDR392W, strain spt3, stronger effect = lower value", "result": "0.474 (active)"}, {"measurement": "normalized growth", "setting": "locus YDR502C, strain sam2, stronger effect = lower value", "result": 0.977}, {"measurement": "normalized growth", "setting": "locus YEL003W, strain gim4, stronger effect = lower value", "result": 0.975}, {"measurement": "normalized growth", "setting": "locus YEL037C, strain rad23, stronger effect = lower value", "result": 0.974}, {"measurement": "normalized growth", "setting": "locus YEL061C, strain CIN8 (second series), stronger effect = lower value", "result": 0.966}, {"measurement": "normalized growth", "setting": "locus YEL061C, strain CIN8, stronger effect = lower value", "result": 0.982}, {"measurement": "normalized growth", "setting": "locus YER015W, strain faa2, stronger effect = lower value", "result": 0.973}, {"measurement": "normalized growth", "setting": "locus YER016W, strain bim1, stronger effect = lower value", "result": 0.978}, {"measurement": "normalized growth", "setting": "locus YER110C, stronger effect = lower value", "result": 0.976}, {"measurement": "normalized growth", "setting": "locus YER111C, strain swi4, stronger effect = lower value", "result": 0.963}, {"measurement": "normalized growth", "setting": "locus YER155C, strain BEM2 (second series), stronger effect = lower value", "result": "0.746 (active)"}, {"measurement": "normalized growth", "setting": "locus YER155C, strain BEM2, stronger effect = lower value", "result": 0.984}, {"measurement": "normalized growth", "setting": "locus YER167W, strain BCK2, stronger effect = lower value", "result": 0.945}, {"measurement": "normalized growth", "setting": "locus YFR010W, strain ubp6, stronger effect = lower value", "result": 0.974}, {"measurement": "normalized growth", "setting": "locus YGL078C, strain dbp3, stronger effect = lower value", "result": 0.951}, {"measurement": "normalized growth", "setting": "locus YGL086W, strain mad1, stronger effect = lower value", "result": 0.976}, {"measurement": "normalized growth", "setting": "locus YGL167C, strain pmr1, stronger effect = lower value", "result": 0.958}, {"measurement": "normalized growth", "setting": "locus YGL173C, strain kem1, stronger effect = lower value", "result": 0.96}, {"measurement": "normalized growth", "setting": "locus YGL227W, strain vid30, stronger effect = lower value", "result": 0.988}, {"measurement": "normalized growth", "setting": "locus YGL240W, strain doc1, stronger effect = lower value", "result": 0.963}, {"measurement": "normalized growth", "setting": "locus YGL248W, strain PDE1, stronger effect = lower value", "result": 0.985}, {"measurement": "normalized growth", "setting": "locus YGL253W, strain hxk2, stronger effect = lower value", "result": 0.974}, {"measurement": "normalized growth", "setting": "locus YGR078C, strain PAC10, stronger effect = lower value", "result": 0.945}, {"measurement": "normalized growth", "setting": "locus YGR135W, strain pre9, stronger effect = lower value", "result": 0.971}, {"measurement": "normalized growth", "setting": "locus YGR229C, strain SMI1, stronger effect = lower value", "result": 0.877}, {"measurement": "normalized growth", "setting": "locus YGR252W, strain gcn5, stronger effect = lower value", "result": 1.01}, {"measurement": "normalized growth", "setting": "locus YHR013C, strain ard1, stronger effect = lower value", "result": 0.855}, {"measurement": "normalized growth", "setting": "locus YHR027C, strain rpn1, stronger effect = lower value", "result": 0.981}, {"measurement": "normalized growth", "setting": "locus YHR030C, strain SLT2, stronger effect = lower value", "result": 0.97}, {"measurement": "normalized growth", "setting": "locus YHR079C, strain IRE1 (second series), stronger effect = lower value", "result": 0.967}, {"measurement": "normalized growth", "setting": "locus YHR094C, strain hxt1, stronger effect = lower value", "result": 0.947}, {"measurement": "normalized growth", "setting": "locus YHR129C, strain ARP1, stronger effect = lower value", "result": 0.992}, {"measurement": "normalized growth", "setting": "locus YHR142W, strain chs7, stronger effect = lower value", "result": 0.931}, {"measurement": "normalized growth", "setting": "locus YHR200W, strain rpn10, stronger effect = lower value", "result": 0.987}, {"measurement": "normalized growth", "setting": "locus YIL066C, strain RNR3, stronger effect = lower value", "result": 0.977}, {"measurement": "normalized growth", "setting": "locus YIL073C, strain SPO22, stronger effect = lower value", "result": 0.862}, {"measurement": "normalized growth", "setting": "locus YIR030C, strain dcg1, stronger effect = lower value", "result": 0.985}, {"measurement": "normalized growth", "setting": "locus YJL092W, strain hpr5, stronger effect = lower value", "result": 0.978}, {"measurement": "normalized growth", "setting": "locus YJL095W, strain BCK1 (second series), stronger effect = lower value", "result": 0.972}, {"measurement": "normalized growth", "setting": "locus YJL095W, strain BCK1, stronger effect = lower value", "result": 0.92}, {"measurement": "normalized growth", "setting": "locus YJL115W, strain asf1, stronger effect = lower value", "result": 0.97}, {"measurement": "normalized growth", "setting": "locus YJL129C, strain trk1, stronger effect = lower value", "result": 0.929}, {"measurement": "normalized growth", "setting": "locus YJL134W, strain LCB3, stronger effect = lower value", "result": 1.02}, {"measurement": "normalized growth", "setting": "locus YJL154C, strain vps35, stronger effect = lower value", "result": 0.979}, {"measurement": "normalized growth", "setting": "locus YJL164C, strain tpk1, stronger effect = lower value", "result": 0.97}, {"measurement": "normalized growth", "setting": "locus YJL166W, strain qcr8, stronger effect = lower value", "result": 0.959}, {"measurement": "normalized growth", "setting": "locus YJL168C, strain set2, stronger effect = lower value", "result": 0.986}, {"measurement": "normalized growth", "setting": "locus YJL187C, strain SWE1 (second series), stronger effect = lower value", "result": 0.983}, {"measurement": "normalized growth", "setting": "locus YJL187C, strain SWE1, stronger effect = lower value", "result": 0.978}]}
